Assay results taken from PubChem BioAssay AID720514 (Broad Institute, 2013).
Screen size: about 2,100 compounds; about 300 (14%) were called active. Another 2% or so got no clear call; they are omitted.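 How the source made its calls: active means every replicate test run called active, with the signal falling and half-maximal concentration within twice the top valid dose; inconclusive means the replicate test runs disagree in their calls; inactive means every test run inactive, including effects in the opposite direction.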 These entries were drawn from the full list. Potency and affinity values are given separately.

Experiment: inhibitors of PGC1a acetylation in cells, dose response, cell-based, cherry-picked samples (AID 720514);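 further: 0% = neutral control wells and -100% = positive control wells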
Conditions: U2OS PGC1a acetylation, AlphaLISA, overnight; series mostly up to 19.5 µM; activity change, negative = inhibition: at the top concentration

Activity change, negative = inhibition, inactive:
C[C@@H]1CN([C@@H](C)CO)C(=O)c2c(c3ccccc3n2C)-c2ccccc2CO[C@@H]1CN(C)C(=O)c1cc(Cl)cc(Cl)c1 84%
C[C@H]1CN([C@@H](C)CO)S(=O)(=O)c2ccc(C#CCN(C)C)cc2O[C@@H]1CN(C)Cc1ccc2c(c1)OCO2 63.7%
C[C@H](CO)N1C[C@H](C)[C@H](CN(C)Cc2ccc(C(=O)Nc3ccccc3N)cc2)Oc2c(NC(=O)c3ccncc3)cccc2C1=O 66.6% [at 16 µM]
C[C@H](CO)N1C[C@H](C)[C@@H](CN(C)CC2CCCCC2)Oc2c(NC(=O)c3nc4ccccc4s3)cccc2C1=O -3.98%
Nc1c(C(=O)c2ccccc2)sc2nsc(SCCN3CCCC3)c12 56.7%
COc1ccc(S(=O)(=O)Nc2ccc3c(c2)C(=O)N([C@H](C)CO)C[C@H](C)[C@H](CN(C)S(=O)(=O)c2cn(C)cn2)OCCCC[C@@H](C)O3)cc1 39.9% [at 21 µM]
COC(=O)C(Nc1ccccc1Cl)(c1cc(C)c(O)c(C)c1)C(F)(F)F (centres undefined) 63.8%
CC(C)(C)c1ccc(C(=O)c2c[nH]c(C(=O)NCc3cccnc3)c2)cc1 303%
CCN(CC)CCCn1c(=S)[nH]c2cc(Cl)ccc2c1=O 119%
N#Cc1ccc(C(=O)CSc2nnc(-c3ccc(C(F)(F)F)cn3)s2)cc1 45.1%
O=C(CSc1nc2ccccc2c(=O)n1CC1CCCO1)N1CCN(c2ccccc2)CC1 (centres undefined) 30.9%
Cn1cc(-c2ccc(C(=O)NCc3cccc(Cl)c3)c3occc23)cn1 72.5%
Cc1ccc2[nH]cc(C(=O)CN3CCN(c4ccccc4F)CC3)c2c1 58.1%
COc1ccc(NC(=O)N2CCN(c3ccc([N+](=O)[O-])cc3)CC2)cc1 85.4%
O=C(Nc1ccc(OCC(=O)N2CCC(Cc3ccccc3)CC2)cc1)c1ccco1 111%
COc1ccc(C2C(C(=O)Nc3ccccc3)=C(C)Nc3nc(CCCO)nn32)cc1 (centres undefined) 69.2%
CC1=CC(C)(C)N2C(=O)C3(SCC(=O)N3c3ccc(F)cc3)c3cc(C)cc1c32 (centres undefined) 65.8%
NC(=O)Cn1cc(C(=O)c2cccs2)c2ccccc21 101%
C[C@@H]1CN([C@@H](C)CO)C(=O)c2c(c3ccccc3n2C)-c2ccccc2CO[C@@H]1CN(C)C(=O)c1ccc(F)cc1 154% [at 21 µM]
O=S(=O)(NCc1ccccc1Br)c1ccccc1Br 43.5%
COCCN(C)Cc1nc(C(c2ccccc2)c2ccccc2)no1 41.6%
Cc1cc(C(F)(F)F)n(-c2nc(C(=O)NNS(=O)(=O)c3ccccc3[N+](=O)[O-])cs2)n1 65.3%
O=C(NCCC1=CCCCC1)c1coc(=O)c(Br)c1 27.7%
O=C(NCc1cccnc1)c1ccc(NC(=O)c2cccc([N+](=O)[O-])c2)cc1 327%
COc1cc(/C=C2\SC(=O)NC2=O)ccc1Oc1ccc([N+](=O)[O-])cn1 54%
COc1ccc(CN2CCn3ncc(C(=O)Nc4ccccc4)c3C2=O)cc1 30.6%
COc1ccc(C#Cc2c(-c3ccccc3)n(-c3ccccc3)c3ccc(CO)cc23)cc1 101%
CC12CCC(C1)C(C)(C)C2NS(=O)(=O)c1ccc(F)cc1 (centres undefined) 96.9%
COc1ccc(NC(=O)c2sccc2SCc2cccc(C(F)(F)F)c2)cc1 93.2%
O=C(Cn1c(CN2CCCCC2)nc2ccccc2c1=O)Nc1ccccc1 59.2%
COc1ccc(Cn2nnnc2C(C(C)C)N(Cc2ccco2)Cc2cccs2)cc1 (centres undefined) 116%
COc1ccc(S(=O)(=O)N(C)CC(=O)Nc2cccc(C(C)=O)c2)cc1Cl 89.1%
COc1cccc(C(=O)/C=C/c2ccc(OCC#N)c(OC)c2)c1 44.8% [at 10 µM]
COc1ccc(S(=O)(=O)NNC(=O)c2csc(-n3nc(C)cc3C(F)(F)F)n2)cc1 46.5% [at 10 µM]
COc1ccc(Nc2nnc(-c3ccc(C(=O)NCCO)cc3)c3ccccc23)cc1 89.6%
Cn1ncc(Cl)c1C(=O)Nc1sc2c(c1C(N)=O)CCC2 44.2% [at 10 µM]
N#Cc1cccc(C(c2nnnn2C2CCCC2)N2CCCCCC2)c1 (centres undefined) 81.4%
Cc1c(C(=O)N2CCN(c3ccccn3)CC2)sc2ncnc(N3CCN(c4ccccc4)CC3)c12 34.3%
COc1cc(NC(=O)c2cccs2)c(OC)cc1NC(=O)CCC(=O)Nc1ccc2ncccc2c1 202% [at 10 µM]
O=C(Nc1ccc(F)cc1F)N1CCCN(c2ccc([N+](=O)[O-])cn2)CC1 107%
Cc1ccc(CC(=O)N2CCN(c3ccc([N+](=O)[O-])cc3)CC2)cc1 228%
CS(=O)(=O)N(CC(=O)N1CCN(c2ccccc2)CC1)c1cccc(Br)c1 51.7%
Cc1ccc(OCC(=O)NCCCNC(=O)c2cccnc2)cc1C 201% [at 10 µM]
O=C(COc1ccc(Cl)cc1)NCCCNC(=O)c1cccnc1 238% [at 10 µM]
Cc1cc2oc(=O)cc(CN3CCC(C)CC3)c2cc1C 50.6%
O=C(CN1CCC(n2nnc3ccccc32)CC1)NCc1cccs1 118%
C=CCNC(=O)c1ccc(CN2CCC(Cc3ccccc3)CC2)cc1 29.6%
Cc1cc(C(=O)NNS(=O)(=O)c2ccc(F)cc2)nn1C(C)(C)C 430% [at 10 µM]
COc1cc(CN2[C@@H]3CNC[C@H]2C3c2ccc(-c3ccccc3)cc2)cc(OC)c1 (some centres undefined) 44.3%
COc1ccc(CCCNC(=O)C2(C)Cc3c(-c4ccc5c(c4)OCO5)ccnc3O2)cc1 (centres undefined) 25%
CCOc1ccc(NC2c3ccccc3C(=O)N2Cc2ccc3c(c2)OCO3)cc1 (centres undefined) 38.7%
O=C(c1ccccc1Nc1ccc(SC(F)F)cc1)N1CCCCCC1 61.7%
Cc1cccc(Nc2nnc(-c3ccc(C(=O)N4C[C@H]5C[C@H](C4)c4cccc(=O)n4C5)cc3)c3ccccc23)c1 64.7%
COC(=O)[C@H](Cc1ccccc1)N(C)S(=O)(=O)c1cccc(S(=O)(=O)N(C)[C@@H](Cc2ccccc2)C(=O)OC)c1 47.9%
Cc1csc(NC(=O)NC2(C(F)(F)F)Oc3ccccc3O2)n1 85.6% [at 10 µM]
O=C(Nc1cccc(C(F)(F)F)c1)c1sc(Cl)nc1C(F)(F)F 62.9%
Cc1cccc(C)c1OC1(c2ccccc2)OC(=O)c2ccccc21 (centres undefined) 94.7%
O=C(CCn1nnc2ccccc21)Nc1nnc(Cc2ccccc2)s1 87.3%
O=S(=O)(NC12CC3CC(CC(C3)C1)C2)c1ccc(F)cc1 47.5%
O=C(CSc1nnc(Cn2cnc3ccccc32)o1)c1ccccc1 172%
CCOc1ccc(-c2nnn(CC#N)n2)cc1OC 186% [at 10 µM]
Cc1cc(C)c2oc(C(=O)N(Cc3ccccc3)c3ccccn3)cc(=O)c2c1 44.6%
Cc1ccc(NC(=O)CN(C)S(=O)(=O)c2cccs2)c(Br)c1 48.4%
N#C/C(=C(/O)c1ccco1)c1nc2ccccc2[nH]1 286%
COc1ccc(-c2c(-c3cc(OC)cc(OC)c3)n(C)c3ccc(-c4cnc(N)nc4)cc23)cc1 119%
Cc1cc(S(=O)(=O)c2ccc([N+](=O)[O-])cn2)ccc1Br 105% [at 10 µM]
O=C(NCCC1CCCCN1S(=O)(=O)c1cccs1)C(=O)Nc1ccc(F)cc1F (centres undefined) 81.8%
O=C(Cc1ccccn1)NCC[C@@H]1CC[C@H](NC(=O)Nc2ccc(C(F)(F)F)cc2)[C@H](CO)O1 -0.998%
O=C(Cc1ccccn1)NCC[C@H]1CC[C@H](NC(=O)Nc2ccc(C(F)(F)F)cc2)[C@H](CO)O1 12.7% [at 21 µM]
CCOC(=O)C(Cc1ccc(NC(=O)/C(=C\c2ccccc2)NC(=O)c2ccccc2)cc1)N1C(=O)c2ccccc2C1=O (centres undefined) 39.8%
O=C(NCc1cccs1)C1Cc2c(-c3ccc(Cl)cc3)ccnc2O1 (centres undefined) 95.1%
C[n+]1c2n(c3ccccc31)N=C(c1cc(C(C)(C)C)c(O)c(C(C)(C)C)c1)CS2 119%
COc1ccc([N+](=O)[O-])cc1NCc1ccccc1 131% [at 10 µM]
Cc1cc(C)c2c(-n3cccc3)c(C(=O)NNS(=O)(=O)c3ccc(F)cc3)sc2n1 109%
CCOC(=O)C1=CC[C@@H](c2ccccc2)N(S(=O)(=O)c2ccc(C)cc2)[C@H]1c1ccc(CC)cc1 153% [at 10 µM]
CCN(CC)c1ccc(NC(=O)c2cc(OC)cc(OC)c2)c(C)c1 58.6%
CCOC(=O)c1ccc(NC(=O)N2CCc3ccccc3C2)cc1 223% [at 10 µM]
CC1(Cc2ccc(Cl)cc2)C(=O)Nc2c(Cl)ccc(Cl)c21 (centres undefined) 87.1%
Cc1ccc(OCC(=O)N2CC(C)OC(C)C2)c([N+](=O)[O-])n1 (centres undefined) 44.5% [at 10 µM]
CCOC(=O)C(C)n1cnc2c(nnn2-c2ccc(C)cc2)c1=O (centres undefined) 43%
COc1ccc2nc3c(cc2c1)c(NC(=O)c1cccs1)nn3CC(C)C 83% [at 10 µM]
O=C(NCc1ccccc1)C(c1ccccc1)N(C(=O)c1csnn1)c1ccc(F)cc1 (centres undefined) 84.8%
O=C(Nc1ccc(Nc2ccncc2)cc1)c1ccc([N+](=O)[O-])cc1 65.5% [at 10 µM]
CCC(=O)N1C[C@H](C)[C@@H](OC)CN(C)C(=O)c2ccc(NC(=O)Nc3ccccc3)cc2OC[C@@H]1C 29.8%
CO[C@@H]1CN(C)C(=O)c2cc(NC(=O)c3ccc(Oc4ccccc4)cc3)ccc2OC[C@@H](C)NC[C@@H]1C 62.6%
CCC(=O)Nc1ccc2c(c1)OC[C@@H](C)N(C(=O)c1cnccn1)C[C@H](C)[C@H](OC)CN(C)C2=O 30.5%
CCOC(=O)C1(N(CC)CC)Sc2cc(C)ccc2NC1=O (centres undefined) 115%
CC(=O)Nc1sc2c(c1-c1nc3ccccc3s1)CN(C(C)C)CC2 174%
C[C@@H]1CN([C@H](C)CO)C(=O)CCCn2nncc2CO[C@H]1CN(C)C(=O)C1CC1 49.1%
O=C(Cc1ccccc1)Nc1ccc(NC(=O)c2ccco2)nc1 95.1% [at 10 µM]
CC(=O)C1=CCC(c2cccc3ccccc23)N(S(=O)(=O)c2ccc(C)cc2)C1 (centres undefined) 37.8%
CCOC(=O)N1CCN(C(=O)C(NS(=O)(=O)c2cccc3nsnc23)c2ccccc2)CC1 (centres undefined) 46%
O=C(COC(=O)c1ccco1)NCc1ccc2c(c1)OCO2 35.4%
Cc1cccc(CS(=O)(=O)c2ncc(Cl)c(C(=O)Nc3ccc(F)cc3)n2)c1 41% [at 10 µM]
